Results reported in PubChem BioAssay.
Calls of active or inactive are those of the source. Unless noted, no rule for the calls is given here.

Legend:
[1] = resazurin metabolic signal in HepG2 cells – cell-based, resazurin fluorescence, 24 h, PK04 Diversity Set, profiling panel (AID 1172); conditions: HepG2 viability, higher = more signal; also: test concentration not given here
[2] = budding yeast growth changes without added modifier – OD600, strain BY4716, 24 h, basal condition, primary screen (AID 1173); conditions: S. cerevisiae BY4716 growth, OD600, 24 h; higher = more signal, called active from +8 up or from −8 down
[3] = viability profiling in MM1S myeloma cells – cell-based, resazurin fluorescence, basal, 24 h, PK04 Diversity Set, profiling panel (AID 1174); conditions: higher = more signal, called active from +8 up or from −8 down;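 also: MM1S multiple myeloma cell line; test concentration not given here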
[4] = molecular target: Dihydroorotate dehydrogenase (quinone), mitochondrial (Plasmodium falciparum (isolate 3D7)) (UniProt Q08210); assay: inhibition of P. falciparum DHODH – biochemical, C-terminal His tag, absorbance 600 nm, primary screen (AID 1175); conditions: PfDHODH enzyme, DCIP absorbance 600 nm; higher = more signal, called active from +8 up or from −8 down;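 also: recombinant parasite enzyme with a five histidine tag at its C terminus; test concentration not given here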
[5] = inhibition of PAO1 biofilm formation – strain PAO1, LB-PBS medium, absorbance 600 nm, primary screen (AID 1176); also: test concentration not given here; conditions: P. aeruginosa PAO1 growth/biofilm, A600, 12 h; higher = more signal
[6] = growth modulation of vineyard yeast isolate – strain RM11-1a, OD600, basal, 24 h, primary screen (AID 1177);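 also: cultures grown under basal conditions with no added stressor; test concentration not given here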; conditions: S. cerevisiae RM11-1a growth, OD600, 24 h; higher = more signal, called active from +8 up or from −8 down
[7] = growth of efflux-deficient E. coli DRC39 – strain DRC39, OD650, 24 h, E. coli filamentation inducers, primary screen (AID 1178);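 also: growth measured as culture turbidity by optical density at 650 nm; test concentration not given here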; conditions: E. coli DRC39 acrAB, higher = more signal, called active from +8 up or from −8 down
[8] = growth of efflux-deficient E. coli DRC39 – strain DRC39, OD650, 48 h, E. coli filamentation inducers, primary screen (AID 1179);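 also: screen aims at cell division blockers that make cells filament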; conditions: E. coli DRC39 delta-acrAB growth, higher = more signal, called active from +8 up or from −8 down
[9] = viability profiling in RPMI8226 myeloma cells – cell-based, resazurin fluorescence, basal, 24 h, PK04 Diversity Set, profiling panel (AID 1180); conditions: higher = more signal;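 also: RPMI8826 multiple myeloma cell line at 5000 cells per well; test concentration not given here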
[10] = molecular target: E3 ubiquitin-protein ligase XIAP (Homo sapiens) (UniProt P98170); assay: small molecules binding XIAP protein – biophysical, small-molecule microarray, fluorescence 635 nm, primary screen (AID 1181); conditions: higher = more signal;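 also: score merges 667 nm emission and signal to noise over triplicate slides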
E3 ubiquitin-protein ligase XIAP (Homo sapiens), sequence (P98170 whole entry, looked up): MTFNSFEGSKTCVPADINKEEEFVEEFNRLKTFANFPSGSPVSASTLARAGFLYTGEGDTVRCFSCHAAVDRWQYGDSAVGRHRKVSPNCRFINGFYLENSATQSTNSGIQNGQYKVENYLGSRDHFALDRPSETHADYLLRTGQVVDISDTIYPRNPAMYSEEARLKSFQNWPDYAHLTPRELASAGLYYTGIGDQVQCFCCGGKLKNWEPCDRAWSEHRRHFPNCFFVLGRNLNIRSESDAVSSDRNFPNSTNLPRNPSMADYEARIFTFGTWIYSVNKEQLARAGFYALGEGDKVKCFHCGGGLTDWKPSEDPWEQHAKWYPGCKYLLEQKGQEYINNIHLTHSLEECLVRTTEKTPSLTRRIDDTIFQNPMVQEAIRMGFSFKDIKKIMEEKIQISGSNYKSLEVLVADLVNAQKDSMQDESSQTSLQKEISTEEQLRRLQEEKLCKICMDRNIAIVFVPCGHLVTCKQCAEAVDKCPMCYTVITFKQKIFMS

Dihydroorotate dehydrogenase (quinone), mitochondrial (Plasmodium falciparum (isolate 3D7)), sequence (Q08210 whole entry, looked up): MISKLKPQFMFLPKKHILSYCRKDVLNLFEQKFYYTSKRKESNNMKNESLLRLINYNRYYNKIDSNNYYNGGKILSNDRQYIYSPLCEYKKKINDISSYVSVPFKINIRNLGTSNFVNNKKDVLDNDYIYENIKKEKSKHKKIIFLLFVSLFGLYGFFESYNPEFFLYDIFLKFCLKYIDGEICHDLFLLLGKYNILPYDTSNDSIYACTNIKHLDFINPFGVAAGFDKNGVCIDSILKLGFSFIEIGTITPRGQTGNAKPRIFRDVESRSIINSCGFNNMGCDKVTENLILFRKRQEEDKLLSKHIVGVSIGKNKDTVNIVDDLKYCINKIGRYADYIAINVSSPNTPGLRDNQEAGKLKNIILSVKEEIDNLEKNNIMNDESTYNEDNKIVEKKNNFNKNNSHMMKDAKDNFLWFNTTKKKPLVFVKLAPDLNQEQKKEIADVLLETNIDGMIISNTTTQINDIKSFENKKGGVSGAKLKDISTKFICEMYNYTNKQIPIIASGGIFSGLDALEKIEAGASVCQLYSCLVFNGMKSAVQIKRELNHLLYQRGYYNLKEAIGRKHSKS

SMILES | z-score [1] | z-score [2] | z-score [3] | composite z-score [4] | z-score [5] | z-score [6] | z-score [7] | z-score [8] | z-score [9] | composite z-score [10]
CN(C)CCCCCCNC(=O)[C@@H]1C[C@@H]2C(=O)N[C@@H](CCCCN)C(=O)N2[C@@H]1c1cccc(OCCO)c1 | -0.205 | -0.707 (inactive) | 0.364 (inactive) | -1.12 (inactive) | 1.29 (inactive) | -2.27 (inactive) | 0.731 (inactive) | -0.199 (inactive) | 0.393 | 3.31
COc1ccc(CCNC(=O)[C@@]2(C)c3ccccc3C(=O)N(Cc3cc(F)cc(C(F)(F)F)c3)[C@H]2c2ccc(CO)cc2)cc1 | -0.469 | -0.513 (inactive) | 1.02 (inactive) | 0.917 (inactive) | 0.593 (inactive) | 1.1 (inactive) | 0.568 (inactive) | 0.453 (inactive) | 0.652 | 0.003
COC(=O)[C@@]1(Cc2ccc(OC)cc2)[C@H]2c3cc(C(=O)N(C)C)n(Cc4cccc5ccccc45)c3C[C@H]2CN1C(=O)c1ccccc1 | -1.75 | 0.897 (inactive) | -2.01 (inactive) | -3.49 (inactive) | 2.31 (inactive) | 0.872 (inactive) | -0.353 (inactive) | -0.999 (inactive) | -2.66 | 0.101
COC(=O)[C@@]1(Cc2ccc(F)cc2)[C@H]2c3cc(C(=O)N(C)C)n(Cc4nc5ccccc5[nH]4)c3C[C@H]2CN1C(=O)c1ccccc1 | 0.455 | 0.681 (inactive) | -0.534 (inactive) | 0.0187 (inactive) | 0.315 (inactive) | 0.22 (inactive) | -0.0051 (inactive) | 0.12 (inactive) | -0.187 | 0.338
O=C1O[C@H](c2ccccc2)[C@H](c2ccccc2)N2[C@H]1[C@@H](C(=O)Nc1nc3ccccc3s1)[C@]1(C(=O)Nc3ccc(C#CCCO)cc31)[C@H]2c1ccc(OCCO)cc1 | -0.251 | 1.2 (inactive) | 0.527 (inactive) | -1.6 (inactive) | 1.85 (inactive) | 1.67 (inactive) | -0.567 (inactive) | 0.161 (inactive) | -1.3 | 0.0637
COc1ccc(C(O)C2C=CC3C(=O)NC(=O)C3N2Nc2ccccn2)c2ccccc12 (stereo not given) | -1.07 | -0.33 (inactive) | -0.782 (inactive) | 0.977 (inactive) | 1.26 (inactive) | 0.75 (inactive) | -0.272 (inactive) | -0.571 (inactive) | -1.24 | 0.246
[N-]=[N+]=Nc1ccccc1C[C@]1(C(N)=O)N=C(c2ccc(OCCCO)cc2)O[C@H]1c1ccccc1 | 0.329 | -0.936 (inactive) | -1.02 (inactive) | 0.667 (inactive) | 1.16 (inactive) | 1.33 (inactive) | 0.0314 (inactive) | -0.665 (inactive) | -1.03 | -0.108
COc1ccc([C@H]2C[C@H]3C(Br)=C[C@@H]2C(=O)[C@]32CO2)cc1 | 0.158 | -6.22 (inactive) | -0.0566 (inactive) | 1.03 (inactive) | -0.647 (inactive) | 0.844 (inactive) | 1.75 (inactive) | 0.406 (inactive) | 0.869 | -0.0292
CC(C)C[C@@H]1NC(=O)[C@H]2C[C@@H](C(=O)NCCCCCCN)[C@@H](c3ccc(O)cc3)N2C1=O | -0.632 | -0.134 (inactive) | -0.403 (inactive) | 0.0444 (inactive) | -0.226 (inactive) | -0.459 (inactive) | -0.396 (inactive) | -0.975 (inactive) | -0.299 | -0.338
COCCOC(=O)N1C(=O)[C@@]2(c3cc(C#Cc4ccc(OC)cc4)ccc31)[C@H](c1ccccc1OCCO)N1[C@H](c3ccccc3)[C@H](c3ccccc3)OC(=O)[C@H]1[C@@H]2C(=O)N1CCN(c2ncccn2)CC1 | 0.214 | 2.12 (inactive) | -0.539 (inactive) | 0.478 (inactive) | 1.64 (inactive) | 3.89 (inactive) | 0.0722 (inactive) | 0.857 (inactive) | 0.0636 | 0.397
COCCOC(=O)N1C(=O)[C@@]2(c3ccccc31)[C@H](c1ccc(O)cc1)N1[C@H](c3ccccc3)[C@H](c3ccccc3)OC(=O)[C@H]1[C@@H]2C(=O)NC[C@H](O)c1ccccc1 | -0.796 | 0.861 (inactive) | -0.397 (inactive) | 0.873 (inactive) | 0.173 (inactive) | 0.957 (inactive) | -1.12 (inactive) | -1.29 (inactive) | -0.199 | 0.201
C[C@]1(C(=O)NC2CC2)c2ccccc2C(=O)N(Cc2cc(C(F)(F)F)cc(C(F)(F)F)c2)[C@H]1c1ccc(CO)cc1 | 0.546 | -0.66 (inactive) | 0.43 (inactive) | 0.262 (inactive) | -0.506 (inactive) | 0.558 (inactive) | 1.11 (inactive) | 0.833 (inactive) | 0.367 | -0.0646
CN1C(=O)C2C=CC(C(O)C3=C[C@H]4C[C@@H](C3)C4(C)C)N(Nc3ccccc3)C2C1=O (stereo not given in full) | -0.3 | 0.0844 (inactive) | -0.419 (inactive) | -0.0435 (inactive) | 2.14 (inactive) | 0.602 (inactive) | -0.328 (inactive) | -0.369 (inactive) | -0.52 | -0.174
C[C@@]1([C@@H](NC(=O)c2ccccc2)c2ccc(-c3ccccc3)cc2)C[C@H]1C1CCCCC1 | -1.32 | 1.14 (inactive) | -1.93 (inactive) | -0.712 (inactive) | 1.57 (inactive) | 0.0656 (inactive) | -1.59 (inactive) | -1.17 (inactive) | -0.675 | -0.117
CC(C)C[C@H]1NC(=O)[C@@]23C(=O)N[C@@H](Cc4ccccc4)C2[C@H](C)[C@@]2(C)O[C@H]2C3/C=C/C/C=C\CNC(=O)[C@H](Cc2ccccc2)NC1=O (stereo not given in full) | 0.183 | 0.0247 (inactive) | 0.333 (inactive) | -0.259 (inactive) | 0.0117 (inactive) | 1.66 (inactive) | 0.805 (inactive) | 0.199 (inactive) | 0.628 | 0.0842
C=CCC(OC(C)=O)[C@@H]1[C@@H](N(Cc2cccc3ccccc23)C(=O)c2ccc(-c3ccccc3)cc2)c2cc(OCCCO)ccc2N1C(=O)Cc1ccc(OC)cc1 (stereo not given in full) | 1.07 | -0.912 (inactive) | 1.6 (inactive) | -0.606 (inactive) | -0.513 (inactive) | -1.2 (inactive) | 0.738 (inactive) | 0.718 (inactive) | 1.45 | -0.0076
C=CC[C@]1(C(=O)NCCCOC)N=C(c2ccc(OCCCO)cc2)O[C@H]1c1ccccc1N=[N+]=[N-] | 0.632 | 0.215 (inactive) | -0.894 (inactive) | 1.1 (inactive) | 1.79 (inactive) | 0.571 (inactive) | 0.961 (inactive) | -0.615 (inactive) | -1.04 | 0.262
O=C1[C@H]2C=C(Br)[C@H](C[C@@H]2OCCCCO)[C@@]12CO2 | -0.312 | -0.172 (inactive) | -0.718 (inactive) | 0.228 (inactive) | 0.13 (inactive) | 0.614 (inactive) | -0.649 (inactive) | -0.808 (inactive) | -0.133 | -0.0749
O=C(NCC(F)(F)F)[C@@H]1c2ccccc2C(=O)N(C2CCCCC2)[C@H]1c1ccc(CO)cc1 | -0.501 | 0.804 (inactive) | -0.435 (inactive) | 0.843 (inactive) | -0.255 (inactive) | 1.11 (inactive) | -0.0514 (inactive) | -0.335 (inactive) | 0.538 | 0.056
C=CCN(Cc1ccccc1)C(=O)C(c1cccs1)N(CCOCCO)C(=O)/C=C\C(=O)O (stereo not given) | -0.393 | -1.1 (inactive) | 0.666 (inactive) | -1.37 (inactive) | 0.661 (inactive) | -0.947 (inactive) | 0.441 (inactive) | 1.05 (inactive) | 0.463 | 0.223
COc1ccc(C(O)C2C=CC3C(=O)N(c4ccccc4)C(=O)C3N2Nc2ccccc2F)cc1OCc1ccccc1 (stereo not given) | -0.299 | -0.737 (inactive) | -1.66 (inactive) | -0.318 (inactive) | 1.11 (inactive) | -0.0242 (inactive) | -0.472 (inactive) | 0.226 (inactive) | -1.55 | 0.0158
CC(C)c1ccc(NN2C(C(O)c3cc(C(F)(F)F)cc(C(F)(F)F)c3)C=CC3C(=O)N(c4ccccc4)C(=O)C32)cc1 (stereo not given) | -2.42 | -1.33 (inactive) | -3.12 (inactive) | 0.643 (inactive) | 1.18 (inactive) | 1.79 (inactive) | -0.447 (inactive) | -0.729 (inactive) | -5.25 | 0.0813
CC(C)(C)OC(=O)CC[C@]12N=C(c3ccc(OCCCO)cc3)O[C@H]1c1ccccc1N(CCS(=O)(=O)c1ccccc1)C2=O | 0.0763 | 0.688 (inactive) | -3.32 (inactive) | 0.017 (inactive) | 2.21 (inactive) | 1.84 (inactive) | 0.908 (inactive) | 0.0504 (inactive) | -1.19 | 0.0761
